# Test results published in PubChem BioAssay (NCATS).
# “And” between values parts separate entries of the source, which are not always exact repeats. Equal values may be shown once. Inconclusive results are not listed. Where a call stands in place of a potency, no number is given. The source made the active and inactive calls. Unless noted, the call rests on the fitted dose curve; in most records, active means well fitted curve in the direction sought with a large enough effect; inconclusive means small, poorly fitted or top-dose-only effect, or another doubt; inactive means no such curve, though single readings can be large; an effect the other way counts as inactive or inconclusive.
# What was measured:
# [1] = target: T1, Tyrosine-protein phosphatase non-receptor type substrate 1 (Homo sapiens) + Leukocyte surface antigen CD47 (Homo sapiens) (UniProt P78324+Q08722); assay: CD47-SIRPalpha protein protein interaction - LANCE assay qHTS validation (AID 1347057; active means well fitted curve in the direction sought with a large enough effect in the signal ratio, with a control signal flat, not every such curve was filed as active; the % refers to the signal ratio; further: series mostly up to about 38 µM)
# Method in brief: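 First, His-tagged CD47 and Eu-labelled anti-His antibody met the compound for 30 min; next, site-specifically biotinylated SIRPalpha was added for 30 min; finally streptavidin-APC was added before reading the TR-FRET ratio.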
# [2] = target: T1, Tyrosine-protein phosphatase non-receptor type substrate 1 (Homo sapiens) + Leukocyte surface antigen CD47 (Homo sapiens); assay: CD47-SIRPalpha protein protein interaction - HTRF assay qHTS validation (AID 1347058; active means well fitted curve in the direction sought with a large enough effect in the signal ratio, not every such curve was filed as active; the % refers to the signal ratio;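 further: recombinant soluble extracellular CD47 with His tag and biotinylated SIRPalpha domains; series mostly up to about 38 µM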)
# Method in brief: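 TR-FRET read (Ch1/Ch2 ratio) of soluble extracellular CD47 and Avi-biotinylated SIRPalpha domains in PBS pH 7.4 with 0.05% IGEPAL; 7-point compound titration. Sequential 30 min room-temperature steps; non-biotinylated SIRPalpha as control inhibitor.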
# [3] = target: Parathyroid hormone/parathyroid hormone-related peptide receptor (Homo sapiens) (UniProt Q03431); assay: qHTS for PTHR1 Agonists: Optimization Screen against the NCGC LOPAC library (AID 1347079);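 further: GloSensor cAMP luminescence in HEK-293 GP2 cells expressing human PTHR1 with IBMX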
# Method in brief: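 Compounds were tested across a qHTS titration. PTHR1-expressing GP2 cells report cAMP rises via GloSensor luminescence after 1 hr compound exposure at 37C with IBMX present.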
# [4] = qHTS of pediatric cancer cell lines to identify multiple opportunities for drug repurposing: Primary screen for TC32 cells (AID 1347089); further: nearly all actives have a fitted effect of over 60% in size; further: potency means the concentration at half of the fitted maximal effect
# Method in brief: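 Luminescent ATP read-out (CellTiter-Glo) of metabolically active TC32 cells after 48 h exposure. Concentration-response curves came from 11-point (MIPE, 0.78 nM–46 µM) or 8-point (NPC, 0.59 nM–46 µM) primary titrations; follow-up used 11 points.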
# [5] = qHTS of pediatric cancer cell lines to identify multiple opportunities for drug repurposing: Primary screen for DAOY cells (AID 1347090); further: nearly all actives have a fitted effect of over 55% in size; further: potency means the concentration at half of the fitted maximal effect
# Method in brief: (§1)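 Viability measured as metabolically active cells via CellTiter-Glo luminescence following 48 hours of compound exposure, 11-point dilutions in confirmatory testing. 500-1,000 cells/well plated 5 hours before dosing; controls were DMSO and 2.3 µM bortezomib.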
# [6] = qHTS of pediatric cancer cell lines to identify multiple opportunities for drug repurposing: Primary screen for SJ-GBM2 cells (AID 1347091); further: potency means the concentration at half of the fitted maximal effect
# Method in brief: as §1
# [7] = qHTS of pediatric cancer cell lines to identify multiple opportunities for drug repurposing: Primary screen for NB-EBc1 cells (AID 1347095); further: potency means the concentration at half of the fitted maximal effect
# Method in brief: (§2)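 Primary screen of approved and investigational compounds on cells in growth media at 37 degrees C, 5% CO2. MIPE set at 11-point and NPC set at 8-point dilutions; viability scored by ATP-based luminescence at 48 hours.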
# [8] = qHTS of pediatric cancer cell lines to identify multiple opportunities for drug repurposing: Primary screen for U-2 OS cells (AID 1347096); further: nearly all actives have a fitted effect of over 50% in size; further: potency means the concentration at half of the fitted maximal effect
# Method in brief: (§3)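 Viability after 48 h compound treatment at 37C, 500-1,000 cells/well, read as ATP luminescence with CellTiter-Glo. Primary screens used 11-point (MIPE, 0.78 nM-46 µM) or 8-point (NPC, 0.59 nM-46 µM) final concentrations; follow-up screens used 11-point dilutions.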
# [9] = qHTS of pediatric cancer cell lines to identify multiple opportunities for drug repurposing: Primary screen for Saos-2 cells (AID 1347097); further: nearly all actives have a fitted effect of over 40% in size; further: potency means the concentration at half of the fitted maximal effect
# Method in brief: as §2
# [10] = NS1 protein of Zika virus - qHTS assay to identify small molecule inhibitors in human HEK 293 cells (AID 1347053); further: series mostly up to about 46 µM; nearly all actives have a fitted effect of over 55% in size
# Method in brief: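 HEK 293 cells pretreated with compound for 1 h, then infected with ZIKV MR766 (MOI 0.5) for 24 h at 37 C. NS1 detected by TR-FRET with two anti-NS1 antibodies; normalized to uninfected (0%) and infected (100%) wells.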
# [11] = qHTS of pediatric cancer cell lines to identify multiple opportunities for drug repurposing: Primary screen for A673 cells (AID 1347092); further: nearly all actives have a fitted effect of over 45% in size; further: potency means the concentration at half of the fitted maximal effect
# Method in brief: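 Cell viability of A673 measured by CellTiter-Glo ATP luminescence after 48 hours compound exposure. Dilution series spanned 0.78 nM to 46 µM (MIPE, 11-point) or 0.59 nM to 46 µM (NPC, 8-point); bortezomib 2.3 uM positive control.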
# [12] = qHTS of pediatric cancer cell lines to identify multiple opportunities for drug repurposing: Primary screen for SK-N-MC cells (AID 1347093); further: potency means the concentration at half of the fitted maximal effect
# Method in brief: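 Metabolically active cells were quantified by ATP-dependent luminescence (CellTiter-Glo, 15 min at room temperature) following 48 h treatment. Cells had been plated at 500-1,000 per well and settled for 5 h beforehand.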
# [13] = qHTS of pediatric cancer cell lines to identify multiple opportunities for drug repurposing: Primary screen for SK-N-SH cells (AID 1347098); further: nearly all actives have a fitted effect of over 65% in size; further: potency means the concentration at half of the fitted maximal effect
# Method in brief: (§4)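 Cells (500-1,000/well) rested 5 h, then received compounds for 48 h; metabolically active cells were measured by CellTiter-Glo luminescence. Final concentrations spanned up to 46 µM (MIPE, 11-point) or 0.59 nM-46 µM (NPC, 8-point) in primary screens, 11-point in follow-ups.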
# [14] = qHTS of pediatric cancer cell lines to identify multiple opportunities for drug repurposing: Primary screen for NB1643 cells (AID 1347099); further: nearly all actives have a fitted effect of over 50% in size; further: potency means the concentration at half of the fitted maximal effect
# Method in brief: as §2
# [15] = qHTS of pediatric cancer cell lines to identify multiple opportunities for drug repurposing: Primary screen for BT-12 cells (AID 1347101); further: nearly all actives have a fitted effect of over 25% in size
# Method in brief: as §4
# [16] = qHTS of pediatric cancer cell lines to identify multiple opportunities for drug repurposing: Primary screen for Rh18 cells (AID 1347102); further: nearly all actives have a fitted effect of over 65% in size; further: potency means the concentration at half of the fitted maximal effect
# Method in brief: as §3
# [17] = qHTS of pediatric cancer cell lines to identify multiple opportunities for drug repurposing: Primary screen for BT-37 cells (AID 1347094); further: potency means the concentration at half of the fitted maximal effect
# Method in brief: as §2
# [18] = qHTS of pediatric cancer cell lines to identify multiple opportunities for drug repurposing: Primary screen for LAN-5 cells (AID 1347100); further: potency means the concentration at half of the fitted maximal effect
# Method in brief: as §3
# T1 sequence (P78324 whole entry, looked up): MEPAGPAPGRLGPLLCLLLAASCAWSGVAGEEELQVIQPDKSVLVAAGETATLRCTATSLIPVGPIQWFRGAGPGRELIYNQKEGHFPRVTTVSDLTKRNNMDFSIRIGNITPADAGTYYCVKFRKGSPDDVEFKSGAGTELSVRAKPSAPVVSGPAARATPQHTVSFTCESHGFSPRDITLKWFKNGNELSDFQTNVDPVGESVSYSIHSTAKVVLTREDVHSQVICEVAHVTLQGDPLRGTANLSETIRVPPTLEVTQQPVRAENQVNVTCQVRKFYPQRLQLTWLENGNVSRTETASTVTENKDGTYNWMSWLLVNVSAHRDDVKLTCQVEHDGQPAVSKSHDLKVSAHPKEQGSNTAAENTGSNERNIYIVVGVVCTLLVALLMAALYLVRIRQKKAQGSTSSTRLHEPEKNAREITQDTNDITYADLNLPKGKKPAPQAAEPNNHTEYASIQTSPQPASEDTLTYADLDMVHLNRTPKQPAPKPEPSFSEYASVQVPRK
# T1 sequence (Q08722 whole entry, looked up): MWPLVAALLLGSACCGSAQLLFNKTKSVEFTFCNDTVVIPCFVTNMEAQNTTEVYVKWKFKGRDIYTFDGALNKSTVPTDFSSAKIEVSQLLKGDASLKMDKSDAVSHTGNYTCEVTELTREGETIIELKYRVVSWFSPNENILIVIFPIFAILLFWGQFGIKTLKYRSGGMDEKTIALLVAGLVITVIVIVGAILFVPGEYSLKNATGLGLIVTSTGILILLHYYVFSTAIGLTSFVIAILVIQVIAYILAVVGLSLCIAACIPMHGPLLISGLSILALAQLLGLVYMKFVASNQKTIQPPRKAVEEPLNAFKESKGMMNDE
# Sequence of Parathyroid hormone/parathyroid hormone-related peptide receptor (Homo sapiens) (Q03431 whole entry, looked up): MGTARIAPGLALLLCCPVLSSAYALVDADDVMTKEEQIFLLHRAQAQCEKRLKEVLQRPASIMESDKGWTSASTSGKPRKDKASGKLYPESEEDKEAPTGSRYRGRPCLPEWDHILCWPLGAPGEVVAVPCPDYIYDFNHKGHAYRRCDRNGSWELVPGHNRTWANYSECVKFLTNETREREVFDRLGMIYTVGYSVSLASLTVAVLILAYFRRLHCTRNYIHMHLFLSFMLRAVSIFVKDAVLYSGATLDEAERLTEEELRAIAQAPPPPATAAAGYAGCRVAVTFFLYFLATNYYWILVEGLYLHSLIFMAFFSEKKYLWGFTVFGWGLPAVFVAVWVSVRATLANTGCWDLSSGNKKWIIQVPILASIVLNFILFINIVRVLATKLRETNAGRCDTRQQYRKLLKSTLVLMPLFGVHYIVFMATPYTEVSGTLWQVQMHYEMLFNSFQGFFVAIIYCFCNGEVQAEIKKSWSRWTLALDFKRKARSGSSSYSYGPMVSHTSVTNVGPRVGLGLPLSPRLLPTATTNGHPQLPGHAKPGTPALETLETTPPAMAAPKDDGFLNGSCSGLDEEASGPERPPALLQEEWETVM
smiles,measurement,setting,value
COc1ccc(Cc2nccc3cc(OC)c(OC)cc23)cc1OC,outcome,[1],inactive
same,outcome,[2],inactive
same,outcome,[3],inactive
CC[C@H]1OC(=O)[C@H](C)C(=O)[C@H](C)[C@@H](O[C@H]2O[C@H](C)C[C@H](N(C)C)[C@@H]2O)[C@](C)(OC)C[C@@H](C)C(=O)[C@H](C)[C@H]2N(CCCCn3cnc(-c4cccnc4)c3)C(=O)O[C@]12C,Potency,[4],inactive
same,Potency,[5],inactive
same,Potency,[6],inactive
same,Potency,[7],inactive
same,Potency,[8],inactive
same,Potency,[9],inactive
COc1cc(NC(=O)c2ccc(-c3ccc(Cl)cc3)o2)cc(OC)c1,Potency,[10],inactive
same,Potency,[11],7.43 µM (active)
same,Potency,[12],1.32 µM (active)
same,Potency,[7],inactive
same,Potency,[9],inactive
same,Potency,[13],1.52 µM (active)
same,Potency,[14],6.62 µM (active)
same,Potency,[15],inactive
same,Potency,[16],inactive
C=C1C(=O)OC(CCCCCCCC)C1C(=O)O (stereo not given),Potency,[4],inactive
same,Potency,[5],inactive
same,Potency,[6],20.9 µM (active)
same,Potency,[11],inactive
same,Potency,[17],inactive
same,Potency,[8],inactive
same,Potency,[14],inactive
same,Potency,[18],inactive
same,Potency,[15],inactive
same,Potency,[16],inactive
Cn1c(N2CCCCS2(=O)=O)nc(C(=O)NCc2ccc(F)cc2)c(O)c1=O,Potency,[4],inactive
same,Potency,[5],inactive
same,Potency,[6],inactive
same,Potency,[11],inactive
same,Potency,[12],inactive
same,Potency,[17],inactive
same,Potency,[7],inactive
same,Potency,[8],inactive
same,Potency,[13],inactive
same,Potency,[14],inactive
same,Potency,[18],inactive
same,Potency,[15],inactive
same,Potency,[16],inactive
CC(C)n1cnc2c(NCCCCCCNC(=O)OC(C)(C)C)nc(NCCO)nc21,Potency,[10],inactive
same,Potency,[11],18.7 µM (active)
same,Potency,[7],inactive
same,Potency,[8],inactive
same,Potency,[13],inactive
same,Potency,[14],inactive
same,Potency,[16],inactive
COc1ccc2c(Oc3ccc(NC(=O)c4c(C)n(CC(C)(C)O)n(-c5ccccc5)c4=O)cc3F)ccnc2c1,Potency,[10],inactive
same,Potency,[6],0.059 µM (active)
same,Potency,[11],23.5 µM (active)
same,Potency,[12],14.8 µM (active)
same,Potency,[9],26.4 µM (active)
O=C(CCCCCCC(=O)Nc1ccccc1)NO,Potency,[4],6.64 µM (active) and 14.7 µM (active)
same,Potency,[5],4.22 µM (active) and 5.9 µM (active)
same,Potency,[6],1.33 µM (active) and 1.87 µM (active)
same,Potency,[11],3.35 µM (active) and 4.69 µM (active)
same,Potency,[12],1.48 µM (active)
same,Potency,[17],5.5 µM (active) and 7.69 µM (active)
same,Potency,[7],1 nM (active) and 1.48 µM (active)
same,Potency,[8],3.35 µM (active) and 4.69 µM (active)
same,Potency,[9],4.73 µM (active) and 5.9 µM (active)
same,Potency,[13],2.73 µM (active) and 7.64 µM (active)
same,Potency,[14],944 nM (active) and 1.32 µM (active)
same,Potency,[18],1 nM (active) and 1.32 µM (active)
same,Potency,[16],2.99 µM (active) and 4.18 µM (active)
CN1[C@@H]2CCC[C@@H]1CC(NC(=O)c1nn(C)c3ccccc13)C2 (stereo not given in full),Potency,[4],inactive
same,Potency,[5],inactive
same,Potency,[6],inactive
same,Potency,[11],inactive
same,Potency,[12],inactive
same,Potency,[8],inactive
same,Potency,[9],inactive
same,Potency,[18],inactive
same,Potency,[16],inactive
